# How the values were obtained:
# Assay in all cases: DAPPL (digital affinity profiling via proximity ligation, sequencing); 10 mM Tris-HCl pH 7.5, 50 mM NaCl, 1 mM DTT, 4% glycerol, room temperature, 30 min; GST-TFs on glutathione beads, 16-mer random dsDNA library, 0.1% formaldehyde crosslink after washing; high values mean tight binding
# [1] = biological target: T1, FEV (Homo sapiens, UniProt Q99581 1-238); settings: protein: recombinant; tags: N-terminal GST; dsDNA, one strand shown
# T1 sequence: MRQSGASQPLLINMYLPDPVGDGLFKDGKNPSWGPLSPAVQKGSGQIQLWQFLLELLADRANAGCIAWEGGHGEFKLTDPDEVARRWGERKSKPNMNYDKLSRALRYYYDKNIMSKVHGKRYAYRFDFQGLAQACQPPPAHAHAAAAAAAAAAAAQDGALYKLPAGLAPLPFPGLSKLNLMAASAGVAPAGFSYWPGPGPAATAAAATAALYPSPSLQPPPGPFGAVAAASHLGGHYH
# Outline: (§1)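 GST fusions of human transcription factors were expressed in yeast and captured with glutathione beads. Once given DNA barcodes and pooled alongside a tag-only sample, they were incubated for 30 min at room temperature with 200 nmole of a random double-stranded 16-mer DNA library in Tris/NaCl/DTT/glycerol buffer, then washed, crosslinked (0.1% formaldehyde), proximity-ligated, PCR-amplified and sequenced on an Illumina NextSeq500. The binding signal of each hexamer is its read frequency for a factor divided by its frequency for the tag-only sample.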
# [2] = biological target: ETV5 (Homo sapiens, UniProt P41161 1-510); settings: protein: recombinant; tags: N-terminal GST; dsDNA, one strand shown
# Outline: as §1
# [3] = biological target: HSF1 (Homo sapiens, UniProt Q00613 1-529); settings: protein: recombinant; tags: N-terminal GST; chain copies: 3; dsDNA, one strand shown
# Outline: as §1
# [4] = biological target: T2, SPIC (Homo sapiens, UniProt Q8N5J4 1-248); settings: protein: recombinant; tags: N-terminal GST; dsDNA, one strand shown
# T2 sequence: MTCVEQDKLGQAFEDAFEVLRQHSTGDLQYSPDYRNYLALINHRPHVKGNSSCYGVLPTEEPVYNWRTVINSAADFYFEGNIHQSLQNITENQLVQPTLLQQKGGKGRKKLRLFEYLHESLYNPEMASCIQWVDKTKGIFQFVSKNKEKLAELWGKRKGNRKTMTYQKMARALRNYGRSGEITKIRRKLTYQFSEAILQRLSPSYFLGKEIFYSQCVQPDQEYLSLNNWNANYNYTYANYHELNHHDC
# Outline: as §1
# [5] = biological target: ELF4 (Homo sapiens, UniProt Q99607 1-663); settings: protein: recombinant; tags: N-terminal GST; dsDNA, one strand shown
# Outline: as §1
# [6] = biological target: T3, ELK4 (Homo sapiens, UniProt P28324-2 1-405); settings: protein: recombinant; tags: N-terminal GST; dsDNA, one strand shown
# T3 sequence: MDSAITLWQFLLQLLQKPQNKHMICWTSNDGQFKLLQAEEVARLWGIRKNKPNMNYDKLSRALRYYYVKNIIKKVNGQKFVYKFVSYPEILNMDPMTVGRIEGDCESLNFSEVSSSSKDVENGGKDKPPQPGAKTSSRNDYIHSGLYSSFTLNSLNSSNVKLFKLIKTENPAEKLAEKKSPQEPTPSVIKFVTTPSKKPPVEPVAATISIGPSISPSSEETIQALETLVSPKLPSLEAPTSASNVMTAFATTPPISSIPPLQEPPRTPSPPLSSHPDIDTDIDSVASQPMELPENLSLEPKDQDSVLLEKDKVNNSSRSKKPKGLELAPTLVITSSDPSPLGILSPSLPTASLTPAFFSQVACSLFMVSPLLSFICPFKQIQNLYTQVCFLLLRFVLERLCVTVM
# Outline: as §1
# [7] = biological target: T4, ETV2 (Homo sapiens, UniProt O00321 1-342); settings: protein: recombinant; tags: N-terminal GST; dsDNA, one strand shown
# T4 sequence: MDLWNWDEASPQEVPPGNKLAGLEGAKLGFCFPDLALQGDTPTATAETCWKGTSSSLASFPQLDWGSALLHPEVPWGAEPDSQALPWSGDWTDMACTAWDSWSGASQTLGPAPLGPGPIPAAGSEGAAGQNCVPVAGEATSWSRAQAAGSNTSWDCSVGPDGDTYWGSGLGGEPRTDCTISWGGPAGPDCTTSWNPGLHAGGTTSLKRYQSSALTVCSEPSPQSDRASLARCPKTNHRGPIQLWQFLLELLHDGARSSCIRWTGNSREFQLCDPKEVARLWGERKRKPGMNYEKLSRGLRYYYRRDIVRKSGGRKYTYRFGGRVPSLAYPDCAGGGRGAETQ
# Outline: as §1
# [8] = biological target: T5, ELF3 (Homo sapiens, UniProt P78545 1-371); settings: protein: recombinant; tags: N-terminal GST; dsDNA, one strand shown
# T5 sequence: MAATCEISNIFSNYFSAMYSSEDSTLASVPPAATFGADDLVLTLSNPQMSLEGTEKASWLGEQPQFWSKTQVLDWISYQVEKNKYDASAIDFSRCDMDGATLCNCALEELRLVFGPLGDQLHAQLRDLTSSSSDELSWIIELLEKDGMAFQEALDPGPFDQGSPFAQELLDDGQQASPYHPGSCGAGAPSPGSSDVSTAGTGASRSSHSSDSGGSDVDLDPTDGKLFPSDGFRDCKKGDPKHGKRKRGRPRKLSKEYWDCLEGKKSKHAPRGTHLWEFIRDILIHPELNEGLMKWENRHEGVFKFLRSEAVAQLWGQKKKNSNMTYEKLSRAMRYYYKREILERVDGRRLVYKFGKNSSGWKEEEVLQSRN
# Outline: as §1
# [9] = biological target: CRX (Homo sapiens, UniProt O43186 1-299); settings: protein: recombinant; tags: N-terminal GST; dsDNA, one strand shown
# Outline: as §1
# [10] = biological target: ETV1 (Homo sapiens, UniProt P50549 1-477); settings: protein: recombinant; tags: N-terminal GST; dsDNA, one strand shown
# Outline: as §1
# [11] = biological target: T6, ERF (Homo sapiens, UniProt P50548 1-548); settings: protein: recombinant; tags: N-terminal GST; dsDNA, one strand shown
# T6 sequence: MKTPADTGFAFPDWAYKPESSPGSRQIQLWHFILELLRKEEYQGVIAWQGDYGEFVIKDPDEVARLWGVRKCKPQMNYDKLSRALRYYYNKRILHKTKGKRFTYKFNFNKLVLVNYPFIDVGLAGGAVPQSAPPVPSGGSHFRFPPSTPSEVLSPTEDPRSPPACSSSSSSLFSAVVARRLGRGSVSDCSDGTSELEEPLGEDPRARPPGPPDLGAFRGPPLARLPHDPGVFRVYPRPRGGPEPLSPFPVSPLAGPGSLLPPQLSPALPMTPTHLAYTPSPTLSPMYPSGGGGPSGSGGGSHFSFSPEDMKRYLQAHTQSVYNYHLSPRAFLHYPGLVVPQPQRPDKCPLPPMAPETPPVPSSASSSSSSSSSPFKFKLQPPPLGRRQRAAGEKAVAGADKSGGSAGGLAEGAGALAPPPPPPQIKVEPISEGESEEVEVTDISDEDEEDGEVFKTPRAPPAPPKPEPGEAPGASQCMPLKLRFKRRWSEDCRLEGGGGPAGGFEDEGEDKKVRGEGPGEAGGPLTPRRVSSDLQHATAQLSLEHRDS
# Outline: as §1
# [12] = biological target: T7, ETV3L (Homo sapiens, UniProt Q6ZN32 1-361); settings: protein: recombinant; tags: N-terminal GST; dsDNA, one strand shown
# T7 sequence: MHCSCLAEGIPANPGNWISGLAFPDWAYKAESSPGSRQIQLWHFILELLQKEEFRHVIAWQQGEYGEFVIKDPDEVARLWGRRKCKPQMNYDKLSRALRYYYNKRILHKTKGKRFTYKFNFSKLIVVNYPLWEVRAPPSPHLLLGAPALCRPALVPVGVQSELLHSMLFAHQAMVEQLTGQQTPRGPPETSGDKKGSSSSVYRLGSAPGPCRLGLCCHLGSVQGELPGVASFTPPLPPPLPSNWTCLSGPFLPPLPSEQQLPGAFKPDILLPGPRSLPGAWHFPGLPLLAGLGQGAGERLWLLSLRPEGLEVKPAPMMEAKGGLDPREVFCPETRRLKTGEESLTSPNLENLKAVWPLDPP
# Outline: as §1
# [13] = biological target: T8, ETS2 (Homo sapiens, UniProt P15036 1-469); settings: protein: recombinant; tags: N-terminal GST; dsDNA, one strand shown
# T8 sequence: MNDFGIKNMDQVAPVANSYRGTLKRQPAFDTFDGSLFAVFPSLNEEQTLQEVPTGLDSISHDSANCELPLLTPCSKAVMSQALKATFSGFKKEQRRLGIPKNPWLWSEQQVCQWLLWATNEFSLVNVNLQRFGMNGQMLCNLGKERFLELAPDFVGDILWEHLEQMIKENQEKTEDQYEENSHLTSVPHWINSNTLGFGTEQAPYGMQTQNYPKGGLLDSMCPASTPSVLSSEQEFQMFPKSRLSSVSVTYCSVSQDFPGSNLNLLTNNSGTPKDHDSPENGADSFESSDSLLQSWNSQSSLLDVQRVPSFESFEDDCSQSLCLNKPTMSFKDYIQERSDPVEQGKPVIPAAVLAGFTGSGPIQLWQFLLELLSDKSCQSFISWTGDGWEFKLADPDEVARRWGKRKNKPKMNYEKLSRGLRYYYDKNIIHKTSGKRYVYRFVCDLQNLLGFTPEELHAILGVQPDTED
# Outline: as §1
# [14] = biological target: T9, SPDEF (Homo sapiens, UniProt O95238 1-335); settings: protein: recombinant; tags: N-terminal GST; dsDNA, one strand shown
# T9 sequence: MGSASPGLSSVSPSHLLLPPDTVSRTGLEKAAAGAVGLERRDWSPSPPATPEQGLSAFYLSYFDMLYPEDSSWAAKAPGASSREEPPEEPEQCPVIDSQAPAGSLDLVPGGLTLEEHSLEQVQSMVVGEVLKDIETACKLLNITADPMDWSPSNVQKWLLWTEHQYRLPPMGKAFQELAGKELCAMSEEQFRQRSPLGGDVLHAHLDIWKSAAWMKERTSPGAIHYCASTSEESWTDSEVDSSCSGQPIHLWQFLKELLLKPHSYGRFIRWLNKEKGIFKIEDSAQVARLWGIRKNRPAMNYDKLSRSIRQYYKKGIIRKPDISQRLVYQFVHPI
# Outline: as §1
# [15] = biological target: T10, ETV7 (Homo sapiens, UniProt Q9Y603 1-341); settings: protein: recombinant; tags: N-terminal GST; dsDNA, one strand shown
# T10 sequence: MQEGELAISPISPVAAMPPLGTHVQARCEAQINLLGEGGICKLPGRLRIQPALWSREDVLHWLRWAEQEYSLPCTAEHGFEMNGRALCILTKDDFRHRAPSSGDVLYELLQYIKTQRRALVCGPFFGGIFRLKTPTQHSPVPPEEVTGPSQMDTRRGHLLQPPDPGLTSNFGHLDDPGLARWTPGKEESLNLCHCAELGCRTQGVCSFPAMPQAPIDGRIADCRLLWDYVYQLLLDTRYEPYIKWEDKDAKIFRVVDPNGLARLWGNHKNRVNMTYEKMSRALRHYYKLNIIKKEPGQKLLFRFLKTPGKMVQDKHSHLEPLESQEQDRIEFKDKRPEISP
# Outline: as §1
# [16] = biological target: T11, ELF5 (Homo sapiens, UniProt Q9UKW6-2 1-255); settings: protein: recombinant; tags: N-terminal GST; dsDNA, one strand shown
# T11 sequence: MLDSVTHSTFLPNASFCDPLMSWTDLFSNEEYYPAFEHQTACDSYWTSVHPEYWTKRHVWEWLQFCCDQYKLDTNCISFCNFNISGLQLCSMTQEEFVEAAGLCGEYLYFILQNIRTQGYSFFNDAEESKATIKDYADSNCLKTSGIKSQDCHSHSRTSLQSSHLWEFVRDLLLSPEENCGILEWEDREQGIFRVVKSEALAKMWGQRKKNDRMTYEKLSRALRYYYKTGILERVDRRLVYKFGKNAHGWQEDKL
# Outline: as §1
# [17] = biological target: T12, ETV3 (Homo sapiens, UniProt P41162-2 1-143); settings: protein: recombinant; tags: N-terminal GST; dsDNA, one strand shown
# T12 sequence: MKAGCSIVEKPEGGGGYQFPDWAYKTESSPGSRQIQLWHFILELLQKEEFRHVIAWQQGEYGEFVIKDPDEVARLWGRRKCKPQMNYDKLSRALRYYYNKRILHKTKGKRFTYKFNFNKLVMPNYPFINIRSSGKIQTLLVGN
# Outline: as §1
# [18] = biological target: ETV6 (Homo sapiens, UniProt P41212 1-452); settings: protein: recombinant; tags: N-terminal GST; dsDNA, one strand shown
# Outline: as §1
# ETV6, sequence (P41212 whole entry): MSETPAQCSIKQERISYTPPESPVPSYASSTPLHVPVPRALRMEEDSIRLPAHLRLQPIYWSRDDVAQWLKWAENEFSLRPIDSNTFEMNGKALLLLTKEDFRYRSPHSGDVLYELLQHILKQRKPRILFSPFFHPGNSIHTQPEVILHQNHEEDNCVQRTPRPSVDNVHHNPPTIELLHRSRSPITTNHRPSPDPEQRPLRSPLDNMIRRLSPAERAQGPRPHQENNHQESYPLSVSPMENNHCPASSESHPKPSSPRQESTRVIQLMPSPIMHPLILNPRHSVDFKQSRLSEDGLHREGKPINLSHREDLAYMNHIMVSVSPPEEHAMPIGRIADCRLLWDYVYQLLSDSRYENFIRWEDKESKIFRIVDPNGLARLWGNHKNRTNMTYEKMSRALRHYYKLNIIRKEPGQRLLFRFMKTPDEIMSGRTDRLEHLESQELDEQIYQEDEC
# ELF4, sequence (Q99607 whole entry): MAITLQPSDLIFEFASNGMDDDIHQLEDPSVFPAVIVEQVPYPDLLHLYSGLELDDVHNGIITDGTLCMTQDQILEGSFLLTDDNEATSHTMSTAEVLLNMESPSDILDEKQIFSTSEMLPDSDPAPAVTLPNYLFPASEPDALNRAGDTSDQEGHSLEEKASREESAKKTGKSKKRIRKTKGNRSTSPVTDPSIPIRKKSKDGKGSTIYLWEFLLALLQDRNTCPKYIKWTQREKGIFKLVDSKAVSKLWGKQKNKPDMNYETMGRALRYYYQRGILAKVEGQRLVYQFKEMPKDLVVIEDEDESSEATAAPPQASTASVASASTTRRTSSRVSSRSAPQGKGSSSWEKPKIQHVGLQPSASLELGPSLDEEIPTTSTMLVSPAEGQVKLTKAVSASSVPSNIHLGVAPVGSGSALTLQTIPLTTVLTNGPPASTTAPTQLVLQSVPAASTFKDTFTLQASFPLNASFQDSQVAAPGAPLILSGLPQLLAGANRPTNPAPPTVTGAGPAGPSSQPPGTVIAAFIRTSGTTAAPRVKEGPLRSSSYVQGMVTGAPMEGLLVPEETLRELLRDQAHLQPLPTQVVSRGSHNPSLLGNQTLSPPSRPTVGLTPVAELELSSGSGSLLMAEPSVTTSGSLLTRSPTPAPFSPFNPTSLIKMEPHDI
# ETV5, sequence (P41161 whole entry): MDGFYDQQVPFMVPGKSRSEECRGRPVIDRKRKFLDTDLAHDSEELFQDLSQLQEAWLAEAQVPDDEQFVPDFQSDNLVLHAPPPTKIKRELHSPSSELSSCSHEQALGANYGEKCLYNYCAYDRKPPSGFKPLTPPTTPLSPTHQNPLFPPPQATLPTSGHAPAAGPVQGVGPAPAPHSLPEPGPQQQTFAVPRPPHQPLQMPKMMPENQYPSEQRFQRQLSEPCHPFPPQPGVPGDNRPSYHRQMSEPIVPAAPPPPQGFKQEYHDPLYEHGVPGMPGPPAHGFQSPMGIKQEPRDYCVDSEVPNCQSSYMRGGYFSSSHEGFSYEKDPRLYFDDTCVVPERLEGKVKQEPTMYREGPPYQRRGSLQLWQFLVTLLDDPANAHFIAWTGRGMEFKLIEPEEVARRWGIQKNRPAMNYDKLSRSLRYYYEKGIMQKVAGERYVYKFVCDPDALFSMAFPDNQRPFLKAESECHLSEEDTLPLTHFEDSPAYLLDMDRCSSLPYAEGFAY
# ETV1, sequence (P50549 whole entry): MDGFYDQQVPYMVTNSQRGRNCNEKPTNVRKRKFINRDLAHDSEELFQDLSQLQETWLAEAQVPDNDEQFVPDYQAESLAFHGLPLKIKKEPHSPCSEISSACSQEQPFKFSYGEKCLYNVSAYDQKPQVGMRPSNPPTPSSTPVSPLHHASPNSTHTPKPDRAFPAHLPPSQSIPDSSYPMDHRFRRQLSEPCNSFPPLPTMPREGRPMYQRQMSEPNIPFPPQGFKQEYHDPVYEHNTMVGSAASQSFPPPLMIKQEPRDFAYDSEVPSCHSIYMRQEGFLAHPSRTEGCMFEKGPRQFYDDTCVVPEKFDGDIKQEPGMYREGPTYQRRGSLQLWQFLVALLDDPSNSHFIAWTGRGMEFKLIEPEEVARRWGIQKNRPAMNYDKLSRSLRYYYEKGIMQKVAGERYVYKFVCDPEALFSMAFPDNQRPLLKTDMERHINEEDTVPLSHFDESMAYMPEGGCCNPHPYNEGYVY
# CRX, sequence (O43186 whole entry): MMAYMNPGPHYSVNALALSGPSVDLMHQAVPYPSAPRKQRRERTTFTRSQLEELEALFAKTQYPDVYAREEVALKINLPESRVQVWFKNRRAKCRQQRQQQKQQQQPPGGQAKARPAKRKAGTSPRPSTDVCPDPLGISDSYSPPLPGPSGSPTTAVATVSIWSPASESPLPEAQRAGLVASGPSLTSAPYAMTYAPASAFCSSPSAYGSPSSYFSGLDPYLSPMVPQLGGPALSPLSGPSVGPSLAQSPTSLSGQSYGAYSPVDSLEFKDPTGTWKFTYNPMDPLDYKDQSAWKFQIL
# HSF1, sequence (Q00613 whole entry): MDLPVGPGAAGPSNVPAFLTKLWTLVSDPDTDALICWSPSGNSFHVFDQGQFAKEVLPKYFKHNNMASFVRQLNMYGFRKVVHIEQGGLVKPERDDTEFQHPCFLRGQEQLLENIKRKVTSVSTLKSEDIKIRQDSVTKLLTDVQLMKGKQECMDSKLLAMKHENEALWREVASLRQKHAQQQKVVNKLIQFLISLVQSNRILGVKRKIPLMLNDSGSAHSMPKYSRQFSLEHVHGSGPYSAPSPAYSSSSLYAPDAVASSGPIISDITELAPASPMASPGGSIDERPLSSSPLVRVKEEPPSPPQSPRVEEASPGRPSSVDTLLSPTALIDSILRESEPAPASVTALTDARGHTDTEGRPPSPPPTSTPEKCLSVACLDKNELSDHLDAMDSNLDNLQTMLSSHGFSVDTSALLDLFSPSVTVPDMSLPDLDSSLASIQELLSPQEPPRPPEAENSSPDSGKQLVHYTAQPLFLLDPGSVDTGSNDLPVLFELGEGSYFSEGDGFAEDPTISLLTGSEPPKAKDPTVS
sequence,measurement,setting,value
CTATGC,binding signal,[1],"1.36 fold enrichment (6-mer frequency, TF over GST control)"
same,binding signal,[2],"1.38 fold enrichment (6-mer frequency, TF over GST control)"
same,binding signal,[3],"1.28 fold enrichment (6-mer frequency, TF over GST control)"
same,binding signal,[4],"1.54 fold enrichment (6-mer frequency, TF over GST control)"
same,binding signal,[5],"1.48 fold enrichment (6-mer frequency, TF over GST control)"
same,binding signal,[6],"1.38 fold enrichment (6-mer frequency, TF over GST control)"
same,binding signal,[7],"1.55 fold enrichment (6-mer frequency, TF over GST control)"
same,binding signal,[8],"1.2 fold enrichment (6-mer frequency, TF over GST control)"
same,binding signal,[9],"1.15 fold enrichment (6-mer frequency, TF over GST control)"
same,binding signal,[10],"1.55 fold enrichment (6-mer frequency, TF over GST control)"
same,binding signal,[11],"1.34 fold enrichment (6-mer frequency, TF over GST control)"
same,binding signal,[12],"1.52 fold enrichment (6-mer frequency, TF over GST control)"
same,binding signal,[13],"1.44 fold enrichment (6-mer frequency, TF over GST control)"
same,binding signal,[14],"1.49 fold enrichment (6-mer frequency, TF over GST control)"
same,binding signal,[15],"1.42 fold enrichment (6-mer frequency, TF over GST control)"
same,binding signal,[16],"1.33 fold enrichment (6-mer frequency, TF over GST control)"
same,binding signal,[17],"1.55 fold enrichment (6-mer frequency, TF over GST control)"
same,binding signal,[18],"1.33 fold enrichment (6-mer frequency, TF over GST control)"

# Source: paper PMC7862700, “An all-to-all approach to the identification of sequence-specific readers for epigenetic DNA modifications on cytosine”
